Measurements reported in ChEMBL document CHEMBL4513135, “CO-ADD screening of IQOG CSIS (Spain) compounds”.
Measured potencies and affinities stand elsewhere.

test system: Klebsiella pneumoniae; settings: Concentration 32 ug.mL-1; ASSAY_TEST Inhibition of Bacterial Growth; detection method Absorption (OD600); MEDIA CAMHB; plate type 384well; NBS; CORNING #3640; time 18 hr

Question: `C#CCN(C)Cc1cc2cc(OCCCCC3CCN(Cc4ccccc4)CC3)ccc2n1C.Cl` was tested. Which Inhibition did it give?
Answer: 25.34%

Question: Which Inhibition does the source give for `N#Cc1c(N)nc(S)c(C#N)c1-c1ccccc1` here?
Answer: 24.85%

Question: For `CC(=O)Oc1ccc(C=C2N=C(c3ccccc3)OC2=O)cc1`, which Inhibition is on record?
Answer: -12.75%

Question: `N#CC1=C(N)Oc2c(ccc3ccccc23)C1c1cccc([N+](=O)[O-])c1` (centres undefined) was tested. Which Inhibition did it give?
Answer: 11.95%

Question: `C#CCN(C)c1nc(NCCC2CCN(Cc3ccccc3)CC2)c(C#N)cc1C#N.Cl` was tested. Which Inhibition did it give?
Answer: 3.63%

Question: How did the Inhibition turn out when `Cn1c(C(=O)O)cc2ccccc21` was run?
Answer: 18.05%

Question: `COc1cccc(C2c3c(ccc4ccccc34)OC(=NBr)C2(Br)C#N)c1` (centres undefined) was tested. Which Inhibition did it give?
Answer: 33.1%

Question: `N#Cc1c(N)nc(NCCCCC2CCN(Cc3ccccc3)CC2)c(C#N)c1-c1ccccc1` was tested. Which Inhibition did it give?
Answer: 9.09%

Question: How did the Inhibition turn out when `C=C1CN(C)c2c(C#N)cc(C#N)c(=S)n21` was run?
Answer: 3.88%

Question: For `C/C(Cc1ccccc1)=N/NC(=O)c1c[nH]c2ccc(O)cc12`, which Inhibition is on record?
Answer: 5.8%

Question: Which Inhibition does the source give for `COc1cc(Br)c(C=O)cc1OC` here?
Answer: 3.95%

Question: `CC1Cc2c(Br)nc3nc4c(c(N)c3c2NC1=O)CCCC4` (centres undefined) was tested. Which Inhibition did it give?
Answer: 20.62%

Question: Which Inhibition does the source give for `N#CC1=C(Cl)Oc2c(ccc3ccccc23)C1c1ccccc1` (centres undefined) here?
Answer: 10.59%

Question: How did the Inhibition turn out when `CC(C)(C)OC(=O)Nc1ccc(Cl)cn1` was run?
Answer: 13.6%

Question: `Cn1ccnc1C1c2ccc3cccnc3c2Oc2nc3c(c(N)c21)CCC3` (centres undefined) was tested. Which Inhibition did it give?
Answer: 5.38%

Question: How did the Inhibition turn out when `COc1cc(C2c3c(nc4c(c3N)CCC4)Oc3ccc4ccccc4c32)ccc1O` (centres undefined) was run?
Answer: 23.66%

Question: `C#CCN(C)Cc1cc2cc(OCCCCC3CCN(Cc4ccccc4)CC3)ccc2n1C` was tested. Which Inhibition did it give?
Answer: 10.12%

Question: How did the Inhibition turn out when `N#Cc1c(N)nc2c(c1-c1ccccc1)CN(Cc1ccccc1)CC2` was run?
Answer: 16.71%

Question: Which Inhibition does the source give for `CC#CCN.Cl` here?
Answer: 8.69%

Question: How did the Inhibition turn out when `NC(=O)N/N=C/c1c[nH]c2ccccc12` was run?
Answer: 23.24%

Question: How did the Inhibition turn out when `COC(=O)/C(=C/c1ccc(O)cc1)NC(=O)c1ccccc1` was run?
Answer: -14.62%

Question: `CC1Cc2ccccc2N1/N=C/c1ccccc1` (centres undefined) was tested. Which Inhibition did it give?
Answer: 2.26%

Question: How did the Inhibition turn out when `N#Cc1cccnc1N` was run?
Answer: 16.36%

Question: For `C#CCN(C)c1cc(C)nc(C)n1`, which Inhibition is on record?
Answer: 18.17%

Question: For `COc1ccc(C2C(C#N)=C(N)Oc3ccc4ccccc4c32)cc1` (centres undefined), which Inhibition is on record?
Answer: 8.69%

Question: `C#CCNc1nc(NC2CCN(Cc3ccccc3)CC2)c(C#N)c(-c2ccccc2)c1C#N` was tested. Which Inhibition did it give?
Answer: -8.37%

Question: Which Inhibition does the source give for `COc1ccc(-c2cc(-c3cc4c(C)cc(C)cc4nc3Cl)cc(=O)[nH]2)cc1` here?
Answer: 4.51%

Question: `CC(=O)NC=C1C(=O)OC(C)(C)OC1=O` was tested. Which Inhibition did it give?
Answer: 18.67%

Question: How did the Inhibition turn out when `Cc1ccc(C2c3c(Cl)nnnc3Oc3ccc4ccccc4c32)cc1` (centres undefined) was run?
Answer: 9.62%

Question: How did the Inhibition turn out when `CC(=O)NCCc1ccccc1` was run?
Answer: 14.22%

Question: `CCOC(=O)c1cc2cc(OC)ccc2n1C` was tested. Which Inhibition did it give?
Answer: -11.12%

Question: How did the Inhibition turn out when `N#Cc1cc2c(N)c3c(nc2nc1N1CCCCC1)CCCC3` was run?
Answer: 18.01%

Question: With `COc1ccc(C2c3c(ccc4ccccc34)OC(=NBr)C2(Br)C#N)cc1OC` (centres undefined) as the compound, how does the Inhibition read?
Answer: 4.11%

Question: With `Cn1c(CO)cc2cc(OCCCC3CCN(Cc4ccccc4)CC3)ccc21` as the compound, how does the Inhibition read?
Answer: -2.86%
